Reference: PubChem BioAssay (NCI)
This is part of a sample that, as a whole, favours compounds with a hit. Of some 79,000 tested, about 15% had one in any assay. Active and inactive are the calls of the source. Rule as the data show it: active = growth inhibition above about 70%; inactive = the rest.

Experiments:
[1] = NCI Yeast Anticancer Drug Screen. Data for the rad50 strain (AID 155);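 also: 0% = growth of vehicle-only cultures of the same strain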; conditions: S. cerevisiae rad50 strain growth inhibition; at 50.0 µM; hits give high values
In short: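 Yeast carrying a defined DNA repair defect were exposed to test compounds, and growth was compared with vehicle-treated controls to give percent inhibition.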

[2] = NCI Yeast Anticancer Drug Screen. Data for the mec2-1 strain (AID 157); conditions: S. cerevisiae mec2-1 strain, at 50.0 µM, hits give high values
In short: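 Test agents were screened against the mec2-1 yeast strain, with defined DNA repair or cell cycle alteration. Growth was scored as inhibition against vehicle-only controls.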

[3] = NCI Yeast Anticancer Drug Screen. Data for the sgs1 mgt1 strain (AID 161);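 also: 0% = growth of cultures given vehicle only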; conditions: S. cerevisiae sgs1 mgt1 strain, at 50.0 µM, hits give high values
In short: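 Mutant yeast exposed to compound; growth scored against vehicle-only wells.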

[4] = NCI Yeast Anticancer Drug Screen. Data for the cln2 rad14 strain (AID 165);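 also: 0% = growth equal to vehicle treated cultures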; conditions: S. cerevisiae cln2 rad14 strain, at 50.0 µM, hits give high values
In short: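 Growth of compound-exposed yeast (cln2 rad14 genotype) measured and expressed as inhibition relative to vehicle.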

[5] = NCI Yeast Anticancer Drug Screen. Data for the bub3 strain (AID 167); conditions: S. cerevisiae bub3 mutant strain, at 50.0 µM, hits give high values
In short: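 Compounds were applied to a genetically altered yeast strain carrying a cell-cycle control defect. Growth inhibition was scored against vehicle-treated controls.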

[6] = NCI Yeast Anticancer Drug Screen. Data for the mlh1 rad18 strain (AID 175); conditions: S. cerevisiae mlh1 rad18 strain growth inhibition; at 50.0 µM; hits give high values
In short: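 In this whole-cell yeast screen, a strain with altered DNA damage repair is challenged with compound, and its growth is measured against matched vehicle-treated controls.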

Measured: growth inhibition

Cc1cncc(NS(=O)(=O)c2ccc(N)cc2)n1
inactive: [1] 0.7% | [2] 8.7% | [3] -5.45% | [4] -13.9% | [5] 10% | [6] 6.9%

CC(=O)Nc1cccc(F)c1
inactive: [1] -35.1% | [2] 1.1% | [3] -25.4% | [4] -22.2% | [5] -13.8% | [6] -38.1%

Cc1ccc([N+](=O)[O-])c2c(NCCCN(C)C)ccnc12
inactive: [1] 42.2% | [2] 16.1% | [3] 20% | [4] 4.7% | [5] 13.2% | [6] 49.2%

COc1ccc(C(C#N)NC23CC4CC(CC(C4)C2)C3)cc1OC (centres undefined)
inactive: [1] -11.8% | [2] -19.8% | [3] -25.1% | [4] -15.2% | [5] -56.2% | [6] -19.5%

CCc1nc(N)nc(N)c1-c1ccc(NC(C)c2ccccc2)c([N+](=O)[O-])c1 (centres undefined)
inactive: [1] 13.6% | [2] -8.4% | [3] 14.5% | [4] -1.1% | [5] 9.1% | [6] -7.6%

CCOC1CCC(C(=O)CC)C(C#N)(C#N)C1(C#N)C#N (centres undefined)
inactive: [1] 22.6% | [2] 13.7% | [3] 4.75% | [4] 12.8% | [5] 11.8% | [6] 7.8%

O=C1NC2C1C1c3ccccc3C2C12CC2 (centres undefined)
inactive: [1] -11.1% | [2] -7.95% | [3] -13.6% | [4] -11.8% | [5] 13.1% | [6] -1.85%

CC(=O)OCC1OC(n2cnc3c(N)ncnc32)C(Nc2ccc([N+](=O)[O-])cc2[N+](=O)[O-])C(OC(C)=O)C1OC(C)=O (centres undefined)
inactive: [1] 23.2% | [2] 4.4% | [3] 5.8% | [4] 17.9% | [5] 3.45% | [6] 21.8%

CC(=O)Nc1cc2cc(NS(=O)(=O)c3cc(C(F)(F)F)cc(C(F)(F)F)c3)ccc2oc1=O
inactive: [1] 0% | [2] -10.2% | [3] -4.9% | [4] 17.4% | [5] -9.95% | [6] 10.9%

CC(=O)OC1CC(C(C)C)CCC1C (centres undefined)
inactive: [1] 18.1% | [2] 12.8% | [3] 6.3% | [4] 4.95% | [5] -8.55% | [6] 11.7%

C=C1N(C)c2ccccc2C1(C)C
inactive: [1] 22.7% | [2] 10.2% | [3] -12.2% | [4] 29.4% | [5] 6.2% | [6] 17.3%

CC(NNC(=S)N1CCC(c2ccccc2)CC1)c1ccc2ccccc2n1 (centres undefined)
inactive: [1] -48.9% | [2] 9.25% | [3] 29.9% | [4] 11.5% | [5] -2% | [6] 26.9%

Cc1cccc(NC(=O)CSc2nnc(-c3ccc(N=Cc4ccc(Cl)cc4)cc3)o2)c1
inactive: [1] 6.3% | [2] -24.1% | [3] 9.25% | [4] -42.5% | [5] 6.8% | [6] 14.7%

COc1ccc(C)c(CN(C)C)c1
inactive: [1] 7.85% | [2] -7.7% | [3] 8.35% | [4] 5.25% | [5] -1.2% | [6] 23.6%

Cc1cc(Cl)ncc1[N+](=O)[O-]
inactive: [1] -12.2% | [2] 14.3% | [3] 7.55% | [4] -15.9% | [5] -9.65% | [6] 5.75%

O=C(Oc1ccccc1)N1CCCSC1=S
inactive: [1] 19.4% | [2] -14.3% | [3] 5.35% | [4] 31.4% | [5] 16.2% | [6] 51.2%

CC1=C(O)C(=O)C2C(=O)C1C1Cc3ccccc3C21 (centres undefined)
inactive: [1] -21.1% | [2] -2.05% | [3] -24.6% | [4] -3.2% | [5] -2.1% | [6] -17.6%

O=S(=O)(N=S(c1ccccc1)c1ccccc1)c1ccccc1
inactive: [1] -67% | [2] -66.2% | [3] -63.1% | [4] -20.9% | [5] -59.6% | [6] -51.2%

CN(C=C(c1ccccc1)c1ccccc1)c1ccccc1
inactive: [1] -15.6% | [2] -7.85% | [3] 2.2% | [4] -21.6% | [5] -12.8% | [6] -32.6%
